# A selection: hits, their analogues and other compounds. The true share with any hit is near 21%.
# NS1 function inh: influenza NS1 inhibition | Potency, µM (highest dose often 46.1 µM), for the others: top-dose activity, positive = more growth | hit rate 0.4% among 270,000 | AID 2326; calls by dose curve; further: potency means the concentration at half of the fitted maximal effect; actives are rising curves; nearly all actives have a fitted effect of over 50% in size
#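 Read-out: OD600 growth recovery of NS1-expressing budding yeast. Cells grown overnight at 30C in -URA glucose medium, washed, resuspended and diluted 1:100 in 2% galactose assay medium, pH 6.0. Same strain lacking NS1 served as positive control.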
# Shiga toxin inh: blocks Shiga toxin action in Vero cells. Vero cells, Shiga toxin protein synthesis inhibition reporter. inhibition, % at 38.7 µM. hit rate 9.2% among 290,000. AID 2315; in the data active means inhibition mostly above about 28%, no sharp cut-off; inactive means mostly below about 43%; further: 0% is about no effect
# Sm TGR inh: blocks Schistosoma mansoni thioredoxin glutathione reductase | Q962Y6 | purified TGR, DTNB reduction, TNB absorbance 405 nm | Potency, µM (titrated, usually from 114 µM), for the others: at the top dose activity change, negative = inhibition, hits mostly inhibitors | hit rate 3% among 360,000 | AID 485364; further: potency means the concentration at half of the fitted maximal effect; on the % scale 0 is the no-effect control and ±100 the full control effect; nearly all actives have a fitted effect of over 60% in size
#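 TGR 20 nM + NADPH 100 uM (dispensed conc.), cpd preinc 15 min RT; start with NADPH (500 uM addition) then DTNB (15 mM addition). Kinetic TNB absorbance, 405 nm filter. Four-parameter Hill fit across titration.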
# Pf growth 48h: inhibits P. falciparum growth in the first generation, 48 h | P. falciparum luciferase growth in erythrocytes, 48 h | Potency, µM (doses to about 28.7 µM), without a hit: at the highest dose activity change, negative = inhibition, hits mostly inhibitors | hit rate 5.9% among 310,000; further: potency means the concentration at half of the fitted maximal effect; on the % scale 0 is the no-effect control and ±100 the full control effect
#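 Parasite viability was followed by luminescence of a genomically integrated firefly luciferase. Cultures held 0.1% parasitemia at 2% hematocrit (final), incubated under 5% CO2 at 37 C.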
# Pf growth 96h: inhibits malaria parasite growth, 96 h; P. falciparum luciferase reporter growth, 96 h; Potency, µM (series often up to 28.7 µM), inactives show at the top dose activity change, negative = inhibition, most hits filed as inhibitors; hit rate 6.9% among 320,000; AID 504834; further: potency means the concentration at half of the fitted maximal effect; on the % scale 0 is the no-effect control and ±100 the full control effect
#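 Two-generation exposure (96 h) targets delayed-death phenotype. Reporter parasites carrying integrated firefly luciferase, in red cells at 2% hematocrit and 0.05% parasitemia final, kept at 37 C, 5% CO2; luminescence loss indicates inhibition.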
# CHX counter: counter-screen hit for Shiga toxin inhibitors, cycloheximide. cell reporter, cycloheximide protein synthesis inhibition counterscreen. max response, %. hit rate 12% among 300,000. AID 2314; in the data active means max response mostly above about 13%, no sharp cut-off; inactive means mostly below about 14%; further: read at 38.3 µM for the half of the compounds with a filed dose; 0% is about no effect
# * = called active by the depositor; i = inactive; u = inconclusive; x = not tested or not shown; [ ] = another dose, or the depositor's remark. Unless noted, the call rests on the fitted dose curve; in most records, active means well fitted curve in the direction sought with a large enough effect; inconclusive means small, poorly fitted or top-dose-only effect, or another doubt; inactive means no such curve, though single readings can be large; an effect the other way counts as inactive or inconclusive.
SMILES,NS1 function inh,Shiga toxin inh,Sm TGR inh,Pf growth 48h,Pf growth 96h,CHX counter
CCn1ncc(Cl)c1C(=O)NC(=S)Nc1ccccc1Br,-42%,21,28µM*,-9%,u,33*
CCn1cc(C(=O)NN)c(=O)c2cc(F)c(N3CCOCC3)cc21,14%,3,-10%,u,12µM*,-8
COP(=O)(OC)c1nc(-c2ccccc2)oc1NCc1ccccc1,-1%,-6,0%,u,u,-5
O=C(CSc1nccn1-c1cccc(Cl)c1)Nc1ccc2c(c1)OCCO2,-81%,-6,-13%,x,u,-4
CCN1CCN(Cc2nc3cc(NC(=O)c4ccccc4[N+](=O)[O-])ccc3n2CC)CC1,x,x,1%,x,x,x
Clc1ccc(Cl)c(OCCCCN2CCCCC2)c1,-4%,-4,0%,2%,54%,-2
CC1CCC(NC(=O)c2ccc(NC(=O)CC3SC(N4CCCC4)=NC3=O)cc2)CC1 (stereo not drawn),x,x,1%,41%,29%,x
O=C(N/N=C\c1cc2c(cc1[N+](=O)[O-])OCO2)c1cccs1,6%,20,0%,5%,u,8
COC(=O)C(NS(N)(=O)=O)C(C)C (stereo not drawn),x,-17,x,x,x,-7
CC(=O)c1cccc(OCc2cc(C(=O)N3C[C@@H](C)O[C@@H](C)C3)no2)c1,0%,75*,3.2µM*,19%,u,41*
CC(=O)c1c(C)[nH]c(C(=O)OCC(=O)Nc2ccc(Cl)c(S(=O)(=O)N(C)C)c2)c1C,-12%,14,-9%,1.2µM*,6.6µM*,3
CSCCC(NS(=O)(=O)c1ccc(C)cc1)C(=O)NC1CCCCC1 (stereo not drawn),x,-7,18%,-1%,-30%,-3
CSc1ccccc1C(=O)C1CCCN(C(=O)c2csnn2)C1 (stereo not drawn),0%,90*,-4%,22%,10%,31*
Cc1cc(NC(=O)Nc2cccc(C(F)(F)F)c2)no1,-41%,-7,0%,u,-8%,2
COc1ccc(OCC(=O)NCCS(=O)(=O)N2CCN(c3cccc(Cl)c3)CC2)cc1,x,x,4%,x,x,x
Clc1ccc(Oc2cnc3ccccc3n2)cc1,9%,33*,1%,-9%,54%,21*
COc1ccc(-c2cc3nc(-c4ccc(C)cc4)cc(C(F)(F)F)n3n2)cc1,x,x,-23%,x,x,x
O=C(CSc1nc2c([nH]c3ccccc32)c(=O)n1-c1ccccc1)N1CCCCC1,x,x,1%,x,x,x
O=C(COc1ccc(Br)cc1Cl)NC(=O)Nc1ccc2c(c1)OCCO2,x,63*,8%,68%,34%[5.75 µM],36*
COC(=O)c1cccc(NC(=O)Nc2ccc(Cl)c(Cl)c2)c1,10%,59*,-16%,u,u,38*
Nc1nnc2c(n1)CCCC2,5%,-3,32µM*,-14%,49%,-4
CCOc1ccc(CCNS(=O)(=O)c2c(C)nc3sc(C)cn3c2=O)cc1OCC,x,x,4%,x,x,x
O=C(Oc1ccc2ccc(=O)oc2c1)c1ccc([N+](=O)[O-])cc1,-5%,25,-19%,2%,-4%,-2
CCN(C(=O)CSc1nc2nc(C)cc(C)n2n1)C1CCS(=O)(=O)C1 (stereo not drawn),x,-4,9%,-6%,-4%,-2
CCOc1ccc(Cl)cc1CNCCCSc1ncccn1,-9%,-1,-1%,27%,13µM*,-1
SMILES,NS1 function inh,Shiga toxin inh,Sm TGR inh,Pf growth 48h,Pf growth 96h,CHX counter
NC(=O)c1c(NC(=O)c2ccncc2)sc2c1CCCCCC2,-11%,26,-2%,-12%,2%,12*
Cc1cc(C(C)(C)CC(C)(C)C)ccc1OCCOCC[N+](C)(C)Cc1ccccc1,x,x,-8%,1.7µM*,0.47µM*,x
CN(C)C(=O)/C(=C/c1cn(-c2ccccc2)nc1-c1cccc([N+](=O)[O-])c1)NC(=O)c1ccccc1,13%,-5,-10%,8%,28%,-4
COc1ccc(-c2n[nH]c3c2cnc2cc(OC)c(OC)cc23)cc1,x,x,7%,x,x,x
O=C(OCc1ccc(F)cc1)c1cc(S(=O)(=O)N2CCCCC2)ccc1N1CCOCC1,x,x,15%,-5%,u,x
COC(=O)C(N)Cc1ccc(O)c(O)c1 (stereo not drawn),6%,3,7.9µM*,u,x,7
N#CC(C#N)=NNc1ccc([N+](=O)[O-])cc1,-70%,24,25µM*,u,u,2
CCN1C(=O)/C(=C\N2CCCCCC2)SC1=S,-18%,23,-2%,u,12µM*,15*
CCOC(=O)/C(C#N)=C\N(C)C,6%,-9,-17%,8%,10%,-4
COc1ccc(N2CC(NC(=O)C3CCCCC3)CC2=O)cc1OC (stereo not drawn),x,x,-1%,x,x,x
CCc1ccc(-n2c(=O)c3c4c(sc3n(CC(=O)c3ccc(F)cc3)c2=O)CCC4)cc1,x,x,1%,x,x,x
O=[N+]([O-])c1ccc(/C=C/c2ccc3cccc(O)c3n2)cc1,3%,98*,-14%,x,-14%,60*
CCOC(=O)Cn1c(=O)cc(C)c2ccccc21,5%,20,x,0%,27%,0
Cc1ccc(-c2ccc(C(=O)NCCCNC(=O)c3cnccn3)o2)cc1Cl,-2%,6,32µM*,u,-1%,9
